Each structure is given as a SMILES string. Results filed as inconclusive are left out. Active and inactive are the calls of the source. The call rests on the fitted dose curve; in most records, active means well fitted activation curve with a large enough effect; inconclusive means small, poorly fitted or top-dose-only effect; inactive means no such curve, though single readings can be large or run the other way.

This test is described as follows: qHTS for Activators of Parkin Expression: LOPAC Validation Assay (FLuc Reporter) (AID 720573;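 further: 0% = DMSO and 100% = positive control compounds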). The conditions noted are these: Cell line, PRKN promoter firefly luciferase reporter; series mostly up to 46.1 µM; activation: at the top concentration. An outline of the steps:
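Readout is FLuc luminescence from neuronal reporter cells (Parkin promoter, FLuc plus NLuc) after 24 h compound exposure in dose response. Values normalized to neutral DMSO and positive-control compounds.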
For `Nc1nc2ccc(Cl)cc2c2nc(-c3ccco3)nn12`, the “activation” value is -0.633% (inactive).

Take `O=c1onc2n1-c1cc(Br)ccc1OC2`: the “activation” value was -6.69% (inactive).

Consider `C=C1C[C@@]23CC[C@H]4[C@@](C)(CCC[C@@]4(C)C(=O)OC4OC(CO)C(O)C(O)C4O)[C@@H]2CC[C@]1(OC1OC(CO)C(O)C(O)C1OC1OC(CO)C(O)C(O)C1O)C3` (some centres not stated), for which the “activation” value was -12.5% (inactive).

As for `[Li+]`, the “activation” value is 0.609% (inactive).

Turning to `C[C@](Cc1ccc(O)c(O)c1)(NN)C(=O)O`, the “activation” value was -13.5% (inactive).

As for `CCCCS(=N)(=O)CC[C@H](N)C(=O)O` (some centres not stated), the “activation” value is -2.81% (inactive).

On to `Nn1nnc2ccccc21`, for which the “activation” value was 3.7% (inactive).

As for `CSC(=N)N`, the “activation” value is -7.85% (inactive).

For `O=C1NC(=O)c2cc(Nc3ccccc3)c(Nc3ccccc3)cc21`, the “activation” value was -18.2% (inactive).

As for `C=C(C)C1CC=C(C(=O)O)CC1` (configuration not stated), the “activation” value was -5.08% (inactive).

Take `NC(=O)CNCCC(c1ccccc1)c1ccccc1`: the “activation” value is -2.23% (inactive).

With `CCCn1c(=O)c2[nH]c(-c3ccc(S(=O)(=O)O)cc3)nc2n(CCC)c1=O`, the “activation” value was -7.48% (inactive).

For `NC(N)=NC(N)=Nc1ccccc1`, the “activation” value was 3.65% (inactive).

As to `NC(Cc1cccc(-c2ccccc2CP(=O)(O)O)c1)C(=O)O` (configuration not stated), the “activation” value was 5.43% (inactive).

For `CCCCCCCC/C=C\CCCCCCCC(=O)NCCc1ccc(O)c(O)c1`, the “activation” value was -24.4% (inactive).

On to `N=C(N)c1ccccc1`, for which the “activation” value is -10.5% (inactive).

`NCC(O)C1CCCCCCC1` (configuration not stated): the “activation” value is -7.08% (inactive).

These data come from PubChem BioAssay (NCATS).
